Measurements as given in the supplement of paper PMC10849652.
Of roughly 8,800 targets only a part is listed; those with a hit were picked by preference. About 0.5% of all pairs of compound and target were hits.

Key:
Assay in all cases: log2 fold change, soluble protein after heating vs DMSO (PISA); higher = thermal stabilisation; K562 lysate, 10 uM; active = over 0.2 and 3.5 SD of the protein, either way, in both replicates (recomputed)
ibrutinib = compound: C=CC(=O)N1CCC[C@@H](n2nc(-c3ccc(Oc4ccccc4)cc3)c3c(N)ncnc32)C1 [ibrutinib]
How it was run: (§1)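 K562 pellets were dounce-homogenised in PBS pH 7.4 containing 1 mM MgCl2, and the crude extract, at 1 mg/mL protein, was exposed to 10 μM compound for 30 min. Aliquots were heated for 3 min across 48°C-58°C, pooled, brought to 0.5% NP-40 at 4°C and spun at 21,000xg for 90 min, with the supernatant taken as soluble protein. TMTpro 16plex LC-MS/MS with equalised channel sums quantified that protein. Values are log-two fold changes in thermal stability relative to solvent controls, taken from duplicates.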

[1] = compound: CC(=O)c1cnc2ccc(-c3cc(Cl)c(O)c(Cl)c3)nc2c1N[C@H]1CC[C@H](CN(C)C)CC1
How it was run: as §1

ralimetinib = compound: CC(C)(C)Cn1c(N)nc2ccc(-c3[nH]c(C(C)(C)C)nc3-c3ccc(F)cc3)nc21 [ralimetinib]
How it was run: as §1

[2] = compound: CC(C)(O)CC(=O)NCCn1ccc2ncnc(Nc3ccc(Oc4cccc(C(F)(F)F)c4)c(Cl)c3)c21
How it was run: as §1

[3] = compound: CC(C)C1=C2N=C(C=C(N2N=C1)NCC3=CC=CC=C3)NCCCCCCN
How it was run: as §1

[4] = compound: CC1=C(C(CC(=O)N1)C2=CC=C(C=C2)C(F)(F)F)C(=O)NC3=C(C=C4C(=C3)C=NN4)F
How it was run: as §1

[5] = compound: CC1=C(C2=C(C=C1)C(=O)C3=CC=CC=C3N2CCCN)C
How it was run: as §1

[6] = compound: CC1=C(C=C(C=C1)NC(=O)C2=CC(=CC=C2)C(C)(C)C#N)NC3=CC4=C(C=C3)N=CN(C4=O)C
How it was run: as §1

[7] = compound: CC1=C(C=C(C=C1)NC(=O)C2=CC(=CC=C2)N(C)C)NC(=O)C3=CC=C(C=C3)O
How it was run: as §1

[8] = compound: CC1=CC=C(C=C1)SC2=C3C=C(SC3=CN=C2)C(=O)N
How it was run: as §1

Measured: log2 fold change

NEK9 (UniProt Q8TD19)
inactive: ibrutinib 0.005 | [1] 0.027 | ralimetinib 0.055 | [2] 0 | [3] 0.01 | [4] 0.006 | [5] -0.01 | [6] 0.012 | [7] 0.009 | [8] 0.016

N4BP2 (UniProt Q86UW6)
Chain of UniProt Q86UW6 (Q86UW6 whole entry, looked up): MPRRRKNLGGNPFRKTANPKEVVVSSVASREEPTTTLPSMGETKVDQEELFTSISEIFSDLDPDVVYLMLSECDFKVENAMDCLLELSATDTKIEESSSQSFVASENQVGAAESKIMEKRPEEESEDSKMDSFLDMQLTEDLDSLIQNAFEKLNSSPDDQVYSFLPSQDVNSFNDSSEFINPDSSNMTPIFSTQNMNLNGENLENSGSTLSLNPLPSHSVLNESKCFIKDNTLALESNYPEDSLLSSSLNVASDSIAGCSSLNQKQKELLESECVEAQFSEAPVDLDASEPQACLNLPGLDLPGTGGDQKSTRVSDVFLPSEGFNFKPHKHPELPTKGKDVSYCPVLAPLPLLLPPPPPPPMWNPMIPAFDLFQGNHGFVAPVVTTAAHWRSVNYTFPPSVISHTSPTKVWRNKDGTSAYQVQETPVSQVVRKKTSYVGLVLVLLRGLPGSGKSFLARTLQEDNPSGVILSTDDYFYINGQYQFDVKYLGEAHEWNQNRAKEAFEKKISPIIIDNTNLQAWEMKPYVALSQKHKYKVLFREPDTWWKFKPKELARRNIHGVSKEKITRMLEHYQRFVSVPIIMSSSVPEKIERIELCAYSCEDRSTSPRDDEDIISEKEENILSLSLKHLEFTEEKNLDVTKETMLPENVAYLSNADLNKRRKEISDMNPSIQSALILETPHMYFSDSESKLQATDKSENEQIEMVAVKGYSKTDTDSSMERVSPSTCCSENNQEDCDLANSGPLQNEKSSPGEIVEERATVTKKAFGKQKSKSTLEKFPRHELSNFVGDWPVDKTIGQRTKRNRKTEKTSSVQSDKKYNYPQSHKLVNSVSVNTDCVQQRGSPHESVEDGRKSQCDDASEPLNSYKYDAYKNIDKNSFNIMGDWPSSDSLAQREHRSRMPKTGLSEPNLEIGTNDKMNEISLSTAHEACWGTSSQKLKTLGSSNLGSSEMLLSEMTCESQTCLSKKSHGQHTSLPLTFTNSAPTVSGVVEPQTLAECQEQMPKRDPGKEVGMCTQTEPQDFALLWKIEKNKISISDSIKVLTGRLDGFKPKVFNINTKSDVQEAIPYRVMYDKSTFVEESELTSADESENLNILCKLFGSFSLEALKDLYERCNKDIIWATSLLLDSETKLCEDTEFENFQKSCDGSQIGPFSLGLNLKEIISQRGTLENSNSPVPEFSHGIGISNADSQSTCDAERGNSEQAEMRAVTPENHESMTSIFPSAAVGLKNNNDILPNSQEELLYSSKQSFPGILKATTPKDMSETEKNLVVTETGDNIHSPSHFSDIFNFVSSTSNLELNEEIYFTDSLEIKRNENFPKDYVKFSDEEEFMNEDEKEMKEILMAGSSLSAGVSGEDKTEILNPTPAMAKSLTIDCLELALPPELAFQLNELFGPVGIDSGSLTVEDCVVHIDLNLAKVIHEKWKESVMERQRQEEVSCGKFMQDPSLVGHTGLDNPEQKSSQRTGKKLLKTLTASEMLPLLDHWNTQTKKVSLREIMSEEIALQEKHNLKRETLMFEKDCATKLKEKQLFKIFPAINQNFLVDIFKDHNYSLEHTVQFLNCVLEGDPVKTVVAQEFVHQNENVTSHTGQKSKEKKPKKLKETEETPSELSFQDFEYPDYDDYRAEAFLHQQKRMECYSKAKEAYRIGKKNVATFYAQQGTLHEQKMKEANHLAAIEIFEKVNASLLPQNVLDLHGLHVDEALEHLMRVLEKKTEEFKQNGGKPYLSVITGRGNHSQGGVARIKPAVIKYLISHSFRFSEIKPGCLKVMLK
inactive: ibrutinib 0.094 | [1] -0.041 | ralimetinib 0.038 | [2] -0.053 | [3] 0.047 | [4] 0.03 | [5] -0.011 | [6] -0.005 | [7] -0.034 | [8] -0.027

NIPBL (UniProt Q6KC79)
inactive: ibrutinib 0.026 | [1] 0.008 | ralimetinib 0.035 | [2] -0.016 | [3] 0.036 | [4] 0.007 | [5] -0.025 | [6] -0.03 | [7] -0.044 | [8] 0.021

OGFOD2 (UniProt Q6N063)
Chain of UniProt Q6N063 (Q6N063 whole entry, looked up): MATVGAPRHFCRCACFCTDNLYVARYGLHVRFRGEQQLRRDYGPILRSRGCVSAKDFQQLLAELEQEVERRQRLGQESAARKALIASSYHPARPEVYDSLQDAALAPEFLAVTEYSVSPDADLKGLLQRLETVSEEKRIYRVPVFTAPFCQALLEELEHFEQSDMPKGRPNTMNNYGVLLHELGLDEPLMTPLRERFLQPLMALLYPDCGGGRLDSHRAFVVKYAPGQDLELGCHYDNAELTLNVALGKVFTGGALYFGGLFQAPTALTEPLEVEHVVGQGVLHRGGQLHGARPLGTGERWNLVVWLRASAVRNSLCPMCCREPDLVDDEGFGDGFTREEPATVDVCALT
inactive: ibrutinib 0.002 | [1] 0.023 | ralimetinib -0.012 | [2] -0.018 | [3] -0.125 | [4] -0.023 | [5] 0.025 | [6] -0.04 | [7] -0.029 | [8] -0.023

NCAPG (UniProt Q9BPX3)
inactive: ibrutinib 0.006 | [1] 0.015 | ralimetinib 0.027 | [2] -0.015 | [3] -0.026 | [4] -0.009 | [5] -0.02 | [6] 0.014 | [7] 0.018 | [8] 0.024

OTUD7B (UniProt Q6GQQ9)
active: [6] 0.239
inactive: ibrutinib -0.008 | [1] 0.004 | ralimetinib 0.026 | [2] 0.005 | [3] -0.034 | [4] -0.011 | [5] -0.019 | [7] 0 | [8] 0.047

N6AMT1 (UniProt Q9Y5N5)
Chain of UniProt Q9Y5N5 (Q9Y5N5 whole entry, looked up, one chain of several): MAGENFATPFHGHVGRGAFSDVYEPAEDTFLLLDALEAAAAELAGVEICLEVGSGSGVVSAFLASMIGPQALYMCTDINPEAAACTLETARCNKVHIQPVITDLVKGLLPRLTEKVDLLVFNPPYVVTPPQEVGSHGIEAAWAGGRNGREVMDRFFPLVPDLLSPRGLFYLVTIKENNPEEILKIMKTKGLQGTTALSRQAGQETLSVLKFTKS
inactive: ibrutinib 0.103 | [1] -0.03 | ralimetinib 0.005 | [2] -0.006 | [3] 0.009 | [4] -0.045 | [5] -0.026 | [6] 0.01 | [7] 0.024 | [8] 0.027

OAT (UniProt P04181)
Chain of UniProt P04181 (P04181 whole entry, looked up): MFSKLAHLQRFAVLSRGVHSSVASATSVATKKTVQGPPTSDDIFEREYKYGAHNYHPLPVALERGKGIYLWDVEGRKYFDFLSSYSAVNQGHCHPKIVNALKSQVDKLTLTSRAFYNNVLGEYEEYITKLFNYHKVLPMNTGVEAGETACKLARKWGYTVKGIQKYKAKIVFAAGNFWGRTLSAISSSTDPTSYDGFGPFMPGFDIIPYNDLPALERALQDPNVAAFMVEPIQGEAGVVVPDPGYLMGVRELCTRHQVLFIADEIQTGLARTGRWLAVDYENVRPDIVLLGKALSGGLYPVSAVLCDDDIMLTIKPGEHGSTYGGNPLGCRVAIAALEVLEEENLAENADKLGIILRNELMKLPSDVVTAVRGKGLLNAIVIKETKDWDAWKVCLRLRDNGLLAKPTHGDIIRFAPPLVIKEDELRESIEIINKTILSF
inactive: ibrutinib -0.007 | [1] 0.013 | ralimetinib 0.009 | [2] 0.002 | [3] 0 | [4] -0.045 | [5] -0.018 | [6] -0.006 | [7] 0.034 | [8] -0.009

NUP210 (UniProt Q8TEM1)
inactive: ibrutinib -0.029 | [1] -0.01 | ralimetinib -0.011 | [2] -0.075 | [3] -0.005 | [4] 0.024 | [5] -0.017 | [6] -0.005 | [7] -0.027 | [8] -0.012

NCAPH (UniProt Q15003)
Chain of UniProt Q15003 (Q15003 whole entry, looked up): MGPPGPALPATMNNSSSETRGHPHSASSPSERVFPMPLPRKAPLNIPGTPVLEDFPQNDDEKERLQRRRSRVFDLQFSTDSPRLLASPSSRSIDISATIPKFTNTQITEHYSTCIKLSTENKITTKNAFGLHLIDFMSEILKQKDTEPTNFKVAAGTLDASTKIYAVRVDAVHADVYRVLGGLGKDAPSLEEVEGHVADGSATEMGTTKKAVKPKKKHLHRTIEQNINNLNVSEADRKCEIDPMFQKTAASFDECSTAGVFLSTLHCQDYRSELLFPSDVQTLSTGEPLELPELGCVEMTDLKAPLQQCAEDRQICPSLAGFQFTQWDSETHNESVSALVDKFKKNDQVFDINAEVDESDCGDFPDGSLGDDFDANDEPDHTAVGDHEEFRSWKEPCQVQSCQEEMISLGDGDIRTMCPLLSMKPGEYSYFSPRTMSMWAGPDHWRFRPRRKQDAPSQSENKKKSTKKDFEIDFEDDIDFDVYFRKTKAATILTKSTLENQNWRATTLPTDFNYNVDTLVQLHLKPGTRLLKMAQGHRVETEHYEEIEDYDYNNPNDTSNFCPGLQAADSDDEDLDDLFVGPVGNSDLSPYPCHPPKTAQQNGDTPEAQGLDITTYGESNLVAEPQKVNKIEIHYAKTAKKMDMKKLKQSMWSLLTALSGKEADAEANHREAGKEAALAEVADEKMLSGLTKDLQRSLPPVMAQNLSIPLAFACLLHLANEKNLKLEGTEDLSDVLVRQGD
inactive: ibrutinib 0.006 | [1] 0.016 | ralimetinib -0.002 | [2] -0.031 | [3] -0.013 | [4] 0.003 | [5] -0.001 | [6] -0.003 | [7] 0.012 | [8] 0.011

NDC1 (UniProt Q9BTX1)
inactive: ibrutinib 0.009 | [1] -0.02 | ralimetinib 0.007 | [2] -0.012 | [3] -0.013 | [4] -0.009 | [5] -0.031 | [6] 0.032 | [7] 0.007 | [8] 0.072

MRPS31 (UniProt Q92665)
inactive: ibrutinib -0.01 | [1] -0.039 | ralimetinib -0.006 | [2] -0.006 | [3] 0 | [4] -0.01 | [5] -0.071 | [6] -0.006 | [7] -0.022 | [8] -0.006

NCOR2 (UniProt C9J0Q5)
inactive: ibrutinib -0.002 | [1] -0.001 | ralimetinib -0.026 | [2] -0.056 | [3] -0.034 | [4] 0.046 | [5] 0.022 | [6] -0.064 | [7] -0.014 | [8] -0.04

NCAPD2 (UniProt Q15021)
Chain of UniProt Q15021 (Q15021 whole entry, looked up): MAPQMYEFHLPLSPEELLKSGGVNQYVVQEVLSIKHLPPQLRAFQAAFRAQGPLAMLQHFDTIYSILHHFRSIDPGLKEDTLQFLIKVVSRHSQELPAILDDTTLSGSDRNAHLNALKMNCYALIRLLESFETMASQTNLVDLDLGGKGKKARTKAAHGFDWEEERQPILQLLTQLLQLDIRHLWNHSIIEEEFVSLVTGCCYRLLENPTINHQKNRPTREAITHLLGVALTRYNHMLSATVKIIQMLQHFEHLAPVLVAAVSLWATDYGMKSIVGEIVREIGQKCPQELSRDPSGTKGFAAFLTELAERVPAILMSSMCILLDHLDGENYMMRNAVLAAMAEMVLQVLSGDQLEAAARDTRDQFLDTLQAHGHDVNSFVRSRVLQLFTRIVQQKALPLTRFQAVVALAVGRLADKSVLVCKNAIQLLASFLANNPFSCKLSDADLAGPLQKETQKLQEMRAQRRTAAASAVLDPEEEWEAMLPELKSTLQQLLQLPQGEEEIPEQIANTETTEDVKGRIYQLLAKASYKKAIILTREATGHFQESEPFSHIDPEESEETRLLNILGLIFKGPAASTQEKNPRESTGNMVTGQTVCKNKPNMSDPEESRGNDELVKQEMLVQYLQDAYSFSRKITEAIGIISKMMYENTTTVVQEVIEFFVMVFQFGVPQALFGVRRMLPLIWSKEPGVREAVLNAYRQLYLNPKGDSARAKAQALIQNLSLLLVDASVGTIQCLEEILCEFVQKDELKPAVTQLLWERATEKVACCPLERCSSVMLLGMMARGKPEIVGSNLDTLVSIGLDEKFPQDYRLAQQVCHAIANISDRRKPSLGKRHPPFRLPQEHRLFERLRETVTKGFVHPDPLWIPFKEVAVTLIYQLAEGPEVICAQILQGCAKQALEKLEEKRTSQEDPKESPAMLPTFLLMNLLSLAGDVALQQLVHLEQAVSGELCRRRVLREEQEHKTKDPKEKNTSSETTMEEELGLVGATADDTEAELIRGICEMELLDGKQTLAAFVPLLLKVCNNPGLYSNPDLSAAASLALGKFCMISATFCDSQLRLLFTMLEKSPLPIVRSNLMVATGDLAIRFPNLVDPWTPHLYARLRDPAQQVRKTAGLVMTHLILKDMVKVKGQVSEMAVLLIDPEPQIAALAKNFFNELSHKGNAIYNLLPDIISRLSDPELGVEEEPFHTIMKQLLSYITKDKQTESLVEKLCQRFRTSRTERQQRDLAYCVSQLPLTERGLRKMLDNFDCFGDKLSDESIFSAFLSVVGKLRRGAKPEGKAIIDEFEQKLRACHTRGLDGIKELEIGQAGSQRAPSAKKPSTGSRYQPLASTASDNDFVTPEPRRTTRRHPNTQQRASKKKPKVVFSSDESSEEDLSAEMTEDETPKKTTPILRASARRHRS
inactive: ibrutinib -0.019 | [1] -0.019 | ralimetinib 0.03 | [2] -0.012 | [3] -0.031 | [4] 0.022 | [5] -0.003 | [6] 0.016 | [7] 0.036 | [8] -0.005

OCRL (UniProt Q01968)
inactive: ibrutinib 0.051 | [1] -0.038 | ralimetinib -0.016 | [2] 0.016 | [3] 0.044 | [4] 0.013 | [5] 0.036 | [6] 0.022 | [7] -0.002 | [8] 0.033
